Laboratory results from PubChem BioAssay (NCI).
Compounds without any hit were thinned out: in the full panel of roughly 83,000, 20% have a hit.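 How to read the values: 0–100, growth inhibition (40 = 60% inhibited); 0, no net growth; -100 to 0, cell death (-40 = 40% of starting cells died; -100 = all dead).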 Unmarked numbers belong to inactive results. Active and inactive are the calls of the source. The calls were made as follows: active = growth percent below 10; inactive = the rest.

Each compound was assayed on HL-60(TB) leukemia (assay: NCI-60 one-dose screen, 48 h (100 = growth as untreated, 0 = no growth, -100 = all killed)). Conditions: 10 µM unless noted.

| Compound | growth |
| --- | --- |
| CCCOCc1cn[nH]n1 | 105% |
| CCCCNC(=O)Oc1ccc(/C(=C(\C)c2ccc(Cl)cc2)c2ccc(OCCN3CCCCC3)cc2)cc1 | 64.9% |
| Cc1ccc(Nc2cc(=S)nc(N)[nH]2)cc1C | 92.6% |
| CN(C)c1ccc(C(C#N)(c2ccccc2)c2ccc(N(C)C)cc2)cc1 | 61.9% |
| Fc1cc2[nH]ncc2c2c3c(c(-c4cn[nH]c4C(F)(F)F)nc12)C1CCC3C1 (stereo unspecified) | 1.63% (active) |
| COc1ccc(-c2nc3sccn3c2/C=C/C(=O)c2c[nH]c3ccccc23)cc1 | 117% |
| CCCCCCn1c(=N)n(CC(O)COc2cccc(C)c2)c2ccccc21 (stereo unspecified) | -48% (active) |
| O=C(Nc1nc2cccc(-c3ccc(CN4CCS(=O)(=O)CC4)cc3)n2n1)C1CC1 | 66.4% |
| CC(=O)OC1Oc2cc(C)c(C)cc2-c2oc(=O)c(-c3ccc(F)cc3)cc21 (stereo unspecified) | 12.5% |
| N=C(N)c1ccc(-c2cc(Cl)cc(Cl)c2)cn1 | 98.1% |
| COc1ccc(-c2[nH]ncc2-c2cc3c(c(OC)c2)OCC(=O)N3)cc1 | 11.3% |
| CCc1c(C(=O)Nc2ccc3ccccc3c2)[nH]c(C)c1C(C)=O | 99.7% |
| O=c1nc2oc3ccc4ccccc4c3cc-2s1 | -29.2% (active) |
| CCc1c(C)[nH]c(=O)c(C(N)=O)c1C#N | 102% |
| COc1cc(/C=N/Nc2ccccc2F)cc(OC)c1OC | 90.1% |
| O=C(O)C(/C=C/c1ccco1)=N\Nc1nc(-c2ccc(Cl)cc2)cs1 | 52.2% |
